Test results from PubChem BioAssay AID1159580 (chemical genetic matrix, 2015).
Screen size: about 5,500 compounds; about 2,000 (36%) were called active. Another 18% or so got no clear call; they are omitted. Cut-off read from the data, not from the text of the source: active = normalized growth mostly below about 0.91 (no sharp cut-off); inconclusive = no clear call, values can overlap the other calls; inactive = mostly above about 0.92. This is one part of the list.

Assay: chemical genetic growth profiling, strain panel (AID 1159580);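 note: tested at 20 µM; growth read once vehicle control cultures reached saturation at 30 °C; 1 = growth at the plate median or of vehicle wells; lower values mean less growth of the strain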
Conditions: S. cerevisiae deletion strains, growth OD

Measured: normalized growth

C=C1C(=O)OC2CC1C(OC(C)=O)C/C(C)=C/CC/C(C)=C/CC[C@]2(C)O (stereo partly specified)
inactive: locus YAL013W, strain DEP1, stronger effect = lower value 0.999 | locus YAL021C, strain ccr4, stronger effect = lower value 0.964 | locus YAL026C, strain drs2, stronger effect = lower value 0.987 | locus YAL030W, strain snc1, stronger effect = lower value 0.984 | locus YBL061C, strain skt5, stronger effect = lower value 1.01 | locus YBR009C, strain hhf1, stronger effect = lower value 1.01 | locus YBR021W, strain FUR4, stronger effect = lower value 1.03 | locus YBR023C, strain chs3, stronger effect = lower value 1.01 | locus YBR171W, strain sec66, stronger effect = lower value 0.994 | locus YBR229C, strain ROT2, stronger effect = lower value 1.02 | locus YBR231C, strain swc5, stronger effect = lower value 1.01 | locus YBR279W, strain paf1, stronger effect = lower value 0.996 | locus YCL011C, strain gbp2, stronger effect = lower value 1 | locus YCL016C, strain dcc1, stronger effect = lower value 1 | locus YCL029C, strain bik1, stronger effect = lower value 1.02 | locus YCL061C, strain MRC1, stronger effect = lower value 0.993 | locus YCL069W, strain vba3, stronger effect = lower value 0.987 | locus YCR088W, strain abp1, stronger effect = lower value 0.991 | locus YDL005C, strain med2, stronger effect = lower value 0.992 | locus YDL035C, strain GPR1, stronger effect = lower value 1.01 | locus YDL040C, strain nat1, stronger effect = lower value 0.981 | locus YDL074C, strain BRE1, stronger effect = lower value 1 | locus YDL101C, strain DUN1, stronger effect = lower value 1.01 | locus YDL185W, strain tfp1, stronger effect = lower value 1.02 | locus YDL192W, strain arf1, stronger effect = lower value 1 | locus YDR001C, strain nth1, stronger effect = lower value 0.982 | locus YDR069C, strain doa4, stronger effect = lower value 1.01 | locus YDR101C, strain arx1, stronger effect = lower value 1.03 | locus YDR137W, strain rgp1, stronger effect = lower value 0.935 | locus YDR150W, strain NUM1, stronger effect = lower value 1 | locus YDR159W, strain sac3, stronger effect = lower value 1.03 | locus YDR162C, strain NBP2, stronger effect = lower value 1.02 | locus YDR195W, strain ref2 1.02 | locus YDR297W, strain sur2, stronger effect = lower value 0.997 | locus YDR318W, strain mcm21, stronger effect = lower value 1 | locus YDR334W, strain swr1, stronger effect = lower value 1.01 | locus YDR335W, strain msn5, stronger effect = lower value 0.985 | locus YDR388W, stronger effect = lower value 1.01 | locus YDR392W, strain spt3, stronger effect = lower value 0.977 | locus YDR502C, strain sam2, stronger effect = lower value 1.03 | locus YEL003W, strain gim4, stronger effect = lower value 1.01 | locus YEL037C, strain rad23, stronger effect = lower value 0.99 | locus YEL061C, strain CIN8 (second series), stronger effect = lower value 0.994 | locus YEL061C, strain CIN8, stronger effect = lower value 1.02 | locus YER015W, strain faa2, stronger effect = lower value 1 | locus YER016W, strain bim1, stronger effect = lower value 0.992 | locus YER110C, stronger effect = lower value 1.02 | locus YER111C, strain swi4, stronger effect = lower value 0.995 | locus YER155C, strain BEM2 (second series), stronger effect = lower value 1.03 | locus YER155C, strain BEM2, stronger effect = lower value 1 | locus YER167W, strain BCK2, stronger effect = lower value 1.01 | locus YFR010W, strain ubp6, stronger effect = lower value 0.995 | locus YGL078C, strain dbp3, stronger effect = lower value 1.01 | locus YGL086W, strain mad1, stronger effect = lower value 1.02 | locus YGL167C, strain pmr1, stronger effect = lower value 0.988 | locus YGL173C, strain kem1, stronger effect = lower value 1.01 | locus YGL227W, strain vid30, stronger effect = lower value 0.989 | locus YGL240W, strain doc1, stronger effect = lower value 1.02 | locus YGL248W, strain PDE1, stronger effect = lower value 1.02 | locus YGL253W, strain hxk2, stronger effect = lower value 0.923 | locus YGR135W, strain pre9, stronger effect = lower value 1 | locus YGR252W, strain gcn5, stronger effect = lower value 1.01 | locus YHR013C, strain ard1, stronger effect = lower value 0.979 | locus YHR027C, strain rpn1, stronger effect = lower value 0.99 | locus YHR030C, strain SLT2, stronger effect = lower value 1.02 | locus YHR079C, strain IRE1 (second series), stronger effect = lower value 1.01 | locus YHR094C, strain hxt1, stronger effect = lower value 1.01 | locus YHR129C, strain ARP1, stronger effect = lower value 1.01 | locus YHR142W, strain chs7, stronger effect = lower value 1.01 | locus YHR200W, strain rpn10, stronger effect = lower value 1.02 | locus YIL066C, strain RNR3, stronger effect = lower value 1.01 | locus YIL073C, strain SPO22, stronger effect = lower value 0.983 | locus YIL125W, strain kgd1, stronger effect = lower value 1.01 | locus YIR030C, strain dcg1, stronger effect = lower value 1.01 | locus YJL092W, strain hpr5, stronger effect = lower value 0.988 | locus YJL095W, strain BCK1 (second series), stronger effect = lower value 0.998 | locus YJL095W, strain BCK1, stronger effect = lower value 1 | locus YJL115W, strain asf1, stronger effect = lower value 0.982 | locus YJL129C, strain trk1, stronger effect = lower value 1.01 | locus YJL134W, strain LCB3, stronger effect = lower value 1 | locus YJL154C, strain vps35, stronger effect = lower value 0.982 | locus YJL164C, strain tpk1, stronger effect = lower value 0.981 | locus YJL166W, strain qcr8, stronger effect = lower value 1 | locus YJL168C, strain set2, stronger effect = lower value 1.03 | locus YJL187C, strain SWE1 (second series), stronger effect = lower value 1.01 | locus YJL187C, strain SWE1, stronger effect = lower value 0.978
